# Laboratory results as given in PubChem BioAssay (NCI).
# The panel holds about 83,000 compounds, 20% with a hit somewhere; the sample as a whole holds those more often.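 Cells were grown in 96-well plates and exposed to the test compound at a single concentration for 48 hours; results are reported as percent growth, with values below 10 considered active.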 A number with no mark means an inactive call. Calls of active or inactive are those of the source.
# Test system: IGROV1 ovarian
# Experiment: NCI-60 one-dose screen, 48 h (100 = growth as untreated, 0 = no growth, -100 = all killed)
# Conditions: 10 µM unless noted
row,SMILES,growth
1,CC1OC(O[C@@H]2[C@H](O)C(CO)OC(O[C@H]3COC(O[C@H]4CC[C@]5(C)[C@H]6CC[C@]78OC[C@@]9(CC[C@](C)(C=O)C[C@H]97)C(=O)C[C@@]8(C)[C@]6(C)CC[C@H]5C4(C)C)[C@@H](O)[C@@H]3O)[C@H]2OC2OC[C@@H](O)[C@@H](O)[C@@H]2O)[C@@H](O)[C@@H](O)[C@H]1O (some centres not stated),94.8%
2,CC(=O)NC(C)(C)C(=O)N1CCC[C@H]1C(=O)NC(C)(C)C(=O)N[C@@H](C)C(=O)NC(C)(C)C(=O)NC(C)(C)C(=O)N[C@@H](CCC(N)=O)C(=O)NC(C)(C)C(=O)N[C@H](C(=O)NC(C)(C)C(=O)NCC(=O)N[C@@H](CC(C)C)C(=O)NC(C)(C)C(=O)N1CCC[C@H]1C(=O)N[C@H](C(=O)NC(C)(C)C(=O)NC(C)(C)C(=O)N[C@@H](CCC(N)=O)C(=O)N[C@@H](CCC(N)=O)C(=O)N[C@H](CO)Cc1ccccc1)C(C)C)C(C)C,46.4% [4.25 µM]
3,CC1(C)CC[C@]2(C(=O)O)CC[C@]3(C)C(=CCC4[C@@]5(C)C[C@@H](O)[C@@H]6OC(c7cccc([N+](=O)[O-])c7)OC[C@@]6(C)C5CC[C@]43C)C2C1 (some centres not stated),74.4%
4,Oc1ccccc1-c1nnc(SCc2ccc(O)c3ncccc23)n1-c1ccccc1,6.65% (active)
5,O=c1c2c(O)cccc2oc2c3c(cc(O)c12)O[C@H]1OC=C[C@@H]31,77.4%
6,O=C(CN1C(=O)S/C(=C\c2ccccc2)C1=O)Nc1ccc(C(=O)/C=C/c2cc3ccccc3nc2Cl)cc1,80.4%
7,O=C(/C=C/c1cccc(O)c1)c1ccc(O)cc1,80.2%
8,ClC(Cl)c1nc(-c2cccs2)n2nc(-c3ccccc3)cc2n1,47.2%
9,CC1OC(O[C@@H]2C(O)C(CO)OC(O[C@H]3COC(O[C@H]4CC[C@]5(C)[C@H]6CC[C@]78OC[C@@]9(CC[C@](C)(C=O)C[C@H]97)[C@H](O)C[C@@]8(C)[C@]6(C)CC[C@H]5C4(C)C)[C@@H](OC4OC(CO)[C@@H](O)[C@@H](O)[C@@H]4O)[C@@H]3O)[C@H]2OC2OC[C@@H](O)[C@@H](O)[C@@H]2O)[C@@H](O)[C@@H](O)[C@H]1O (some centres not stated),43.8%
10,O=C(CCCCCCN1CC(=O)N2[C@@H](c3cc(F)cc(F)c3)c3[nH]c4ccccc4c3C[C@H]2C1=O)NO,49.1%
11,N=c1c2cc(-c3ccccc3)oc2ncn1/N=C/c1ccccc1,63%
12,COc1cc(CNC(=O)/C=C/c2ccccc2)ccc1OCC(=O)NO,98.1%
13,C=C(C)[C@@H]1CC[C@]2(COS(C)(=O)=O)CC[C@]3(C)[C@H](CC[C@@H]4[C@@]5(C)CCCNC(C)(C)[C@@H]5CC[C@]43C)[C@@H]12,78.2%
14,C#CCOc1ccc(C(Nc2cc(Cl)ccc2Cl)c2nnnn2C2CCCCC2)cc1 (configuration not stated),80.4%
15,Oc1ccc(CSc2nnc(-c3cnccn3)n2-c2ccccc2)c2cccnc12,16.3%
16,O=C(COc1ccc(C2SCC(=O)N2c2ccccc2)cc1)c1ccccc1 (configuration not stated),96.4%
17,c1ccc(-c2c(-c3ccccc3)[n+](Cc3ccc4ccccc4c3)c(-c3ccccc3)n2Cc2ccc3ccccc3c2)cc1,-76.5% (active)
18,O=C1[C@H]2Cc3c([nH]c4ccccc34)[C@H](c3ccc(Cl)cc3)N2C(=O)CN1C1CCN(Cc2c(Cl)cccc2Cl)CC1,39%
19,COc1ccc(/C=C/C(=O)c2nnn(-c3ccc(Br)cc3)c2C)cc1OC,69.2%
20,CCC(CC)N1C(=O)/C(=c2\sc3n(c2=O)C2C(NN=3)N(CC)C(=O)N2CC)c2ccccc21 (configuration not stated),23%
21,COc1ccc(-c2nnc(SCc3ccc(O)c4ncccc34)n2-c2ccccc2)cc1,10%
22,C=C(C)[C@@H]1CC[C@]2(C(=O)NCCCN(CCC#N)CCC#N)CC[C@]3(C)[C@H](CC[C@@H]4[C@@]5(C)CCC(=O)C(C)(C)[C@@H]5CC[C@]43C)[C@@H]12,112%
23,O=C(COc1ccc(C2SCC(=O)N2c2ccc(F)cc2)cc1)c1ccccc1 (configuration not stated),86.2%
24,NCCN1CCN(c2nc(-c3ccccc3)nc3nc(-c4ccccc4)oc23)CC1,-71.6% (active)
25,Cc1ccc(NC(=O)c2cccc(CN3CCN(C)CC3)c2)cc1Oc1ccc(-c2[nH]nc3ncnc(N)c23)cc1,63.3%

# Test system: OVCAR-3 ovarian
# Experiment: as above
# Conditions: 10 µM unless noted
row,SMILES,growth
1,C=C1C(=O)O[C@@H]2C[C@@H](C)[C@H](OC)CC(=O)[C@](C)(OC(C)=O)C[C@H](OC(=O)/C(C)=C\C)[C@@H]12,21.4%
2,O=C1[C@H]2Cc3c([nH]c4ccccc34)[C@@H](c3ccc(Cl)cc3)N2C(=O)CN1C1CCN(Cc2c(Cl)cccc2Cl)CC1,100%
3,COc1ccc(Cn2cc3c(c2-c2ccccc2)CCCc2cnoc2-3)cc1,22%
4,COc1ccc(-c2oc3cc(O)cc(O)c3c(=O)c2OC)cc1O,-7.51% (active)
5,N/C(=N\OC(=O)CSc1nc2ccccc2s1)c1ccc2ccccc2c1,116%
6,CCOC(=O)C1=C(C)Nc2nc3ccccc3n2C1c1ccccc1 (configuration not stated),90.9%
7,CS(=O)(=O)c1ccc(-c2nn(-c3ccccc3)cc2/C=N/NC(=O)c2ccncc2)cc1,109%
8,Cc1cc(O)c2c(c1)C(=O)C(c1c(C)cc3c(c1O)C(=O)C=CC3=O)=CC2=O,23.4%
9,N#Cc1c(NC(=O)c2ccccc2C(F)(F)F)sc2c1CCC(=O)C2,4.15% (active)
10,CCOC(=O)C1=C(C)N=C2Sc3ccccc3N2C1c1ccccc1 (configuration not stated),98.4%
11,CN(C)c1ncc(/C=C2\SC(=S)N(Cc3ccccc3Cl)C2=O)s1,26.8%
12,CCN1C(=O)N(CC)C2SC(N/N=C/c3ccc(OC)cc3)=NC21 (configuration not stated),-13.1% (active)
13,O=C1[C@@H]2Cc3c([nH]c4ccccc34)[C@H](c3c(Cl)cccc3Cl)N2C(=O)CN1C1CCN(Cc2c(F)cccc2F)CC1,113%
14,CC1OC(O[C@@H]2[C@H](O)C(CO)OC(O[C@H]3COC(O[C@H]4CC[C@]5(C)[C@H]6CC[C@]78OC[C@@]9(CC[C@](C)(C=O)C[C@H]97)C(=O)C[C@@]8(C)[C@]6(C)CC[C@H]5C4(C)C)[C@@H](O)[C@@H]3O)[C@H]2OC2OC[C@@H](O)[C@@H](O)[C@@H]2O)[C@@H](O)[C@@H](O)[C@H]1O (some centres not stated),105%
15,CC(=O)NC(C)(C)C(=O)N1CCC[C@H]1C(=O)NC(C)(C)C(=O)N[C@@H](C)C(=O)NC(C)(C)C(=O)NC(C)(C)C(=O)N[C@@H](CCC(N)=O)C(=O)NC(C)(C)C(=O)N[C@H](C(=O)NC(C)(C)C(=O)NCC(=O)N[C@@H](CC(C)C)C(=O)NC(C)(C)C(=O)N1CCC[C@H]1C(=O)N[C@H](C(=O)NC(C)(C)C(=O)NC(C)(C)C(=O)N[C@@H](CCC(N)=O)C(=O)N[C@@H](CCC(N)=O)C(=O)N[C@H](CO)Cc1ccccc1)C(C)C)C(C)C,26.3% [4.25 µM]
16,CC1(C)CC[C@]2(C(=O)O)CC[C@]3(C)C(=CCC4[C@@]5(C)C[C@@H](O)[C@@H]6OC(c7cccc([N+](=O)[O-])c7)OC[C@@]6(C)C5CC[C@]43C)C2C1 (some centres not stated),81.9%

row,SMILES,growth
1,Oc1ccccc1-c1nnc(SCc2ccc(O)c3ncccc23)n1-c1ccccc1,18.7%
2,O=c1c2c(O)cccc2oc2c3c(cc(O)c12)O[C@H]1OC=C[C@@H]31,106%
3,O=C(CN1C(=O)S/C(=C\c2ccccc2)C1=O)Nc1ccc(C(=O)/C=C/c2cc3ccccc3nc2Cl)cc1,85.6%
4,O=C(/C=C/c1cccc(O)c1)c1ccc(O)cc1,14.3%
5,ClC(Cl)c1nc(-c2cccs2)n2nc(-c3ccccc3)cc2n1,-37.4% (active)
6,CC1OC(O[C@@H]2C(O)C(CO)OC(O[C@H]3COC(O[C@H]4CC[C@]5(C)[C@H]6CC[C@]78OC[C@@]9(CC[C@](C)(C=O)C[C@H]97)[C@H](O)C[C@@]8(C)[C@]6(C)CC[C@H]5C4(C)C)[C@@H](OC4OC(CO)[C@@H](O)[C@@H](O)[C@@H]4O)[C@@H]3O)[C@H]2OC2OC[C@@H](O)[C@@H](O)[C@@H]2O)[C@@H](O)[C@@H](O)[C@H]1O (some centres not stated),79.4%
7,O=C(CCCCCCN1CC(=O)N2[C@@H](c3cc(F)cc(F)c3)c3[nH]c4ccccc4c3C[C@H]2C1=O)NO,55.8%
8,N=c1c2cc(-c3ccccc3)oc2ncn1/N=C/c1ccccc1,59.2%
9,COc1cc(CNC(=O)/C=C/c2ccccc2)ccc1OCC(=O)NO,104%
10,C=C(C)[C@@H]1CC[C@]2(COS(C)(=O)=O)CC[C@]3(C)[C@H](CC[C@@H]4[C@@]5(C)CCCNC(C)(C)[C@@H]5CC[C@]43C)[C@@H]12,92.2%
11,C#CCOc1ccc(C(Nc2cc(Cl)ccc2Cl)c2nnnn2C2CCCCC2)cc1 (configuration not stated),95.6%
12,Oc1ccc(CSc2nnc(-c3cnccn3)n2-c2ccccc2)c2cccnc12,14.8%
13,O=C(COc1ccc(C2SCC(=O)N2c2ccccc2)cc1)c1ccccc1 (configuration not stated),116%
14,c1ccc(-c2c(-c3ccccc3)[n+](Cc3ccc4ccccc4c3)c(-c3ccccc3)n2Cc2ccc3ccccc3c2)cc1,-87.8% (active)
15,O=C1[C@H]2Cc3c([nH]c4ccccc34)[C@H](c3ccc(Cl)cc3)N2C(=O)CN1C1CCN(Cc2c(Cl)cccc2Cl)CC1,76.8%
16,COc1ccc(/C=C/C(=O)c2nnn(-c3ccc(Br)cc3)c2C)cc1OC,52.9%
